Inconclusive results are not listed. A call without a number means that no potency is given here. The source made the active and inactive calls. Calls follow the shape of the dose curve; as a rule, active = well fitted cell-killing curve with a large enough effect; inconclusive = small, poorly fitted or top-dose-only effect, or effect the other way; inactive = flat fitted curve, though single readings scatter.
Potency is read from the fitted curve at half-maximal effect.

In this assay the test system is Hek293T. As to the kind of experiment: Primary qHTS to identify gynecologic anti-cancer compounds using libraries of approved drugs and bioactive compounds (AID 1345084). Also: nearly all actives have a fitted effect of over 55% in size. The settings on record: Gynecologic cancer cell panel viability, ATPlite luminescence, 48 h, control line for the selectivity index; series mostly up to 57.5 µM. A digest of the protocol: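 Measured: luminescence after ATPlite addition (15 min, RT). Exposure: 48 h, 37 C, 5% CO2.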
Consider `CN1Cc2c(N)cccc2C(c2ccccc2)C1` (stereo unspecified), for which the Potency result was “inactive”.
Turning to `C(#Cc1cccc(CN2CCOCC2)c1)CCN1CCCCC1`, the Potency result was “inactive”.
As to `C/C=C(\C)C(=O)O[C@H]1[C@H](O)[C@]2(COC(C)=O)[C@H](O)C[C@]3(C)C(=CCC4[C@@]5(C)CC[C@H](O[C@@H]6O[C@H](C(=O)O)[C@@H](O[C@@H]7O[C@H](CO)[C@@H](O)[C@H](O)[C@H]7O)[C@H](O)[C@H]6O[C@@H]6O[C@H](CO)[C@@H](O)[C@H](O)[C@H]6O)[C@](C)(CO)C5CC[C@]43C)[C@@H]2CC1(C)C` (stereo partly specified), the activity change, negative = cytotoxicity was 5.9% [at 11.6 µM] (inactive).
For `C[C@]12C=CC(=O)C=C1CC[C@@H]1[C@@H]2[C@@H](O)C[C@@]2(C)[C@H]1CC[C@]2(O)C(=O)COC(=O)CCC(=O)O`, the Potency result is “inactive”.
On to `CC1=C2[C@@H]([C@H](C)CC[C@H]2/C=C(\C)C(=O)O)[C@H](O)C1`, for which the Potency entry is “inactive”.
The same measure, in the same setting: for `CC(=O)c1c(C)cc(O[C@@H]2O[C@H](CO)[C@@H](O)[C@H](O)[C@H]2O)cc1O` the value was “inactive”.
Turning to `OC[C@H]1O[C@@H](OCCc2ccc(O)cc2)[C@H](O)[C@@H](O)[C@@H]1O`, the Potency result was “inactive”.
On the same count and under the same terms, in the case of `C[C@@H]1C[C@H]2[C@@H]3CCC4=CC(=O)C=C[C@]4(C)[C@@]3(F)[C@@H](O)C[C@]2(C)[C@@]1(O)C(=O)COP(=O)(O)O` it was “inactive”.
Still for that read-out and setting: in the case of `CC(=O)N1CCN(NC(=O)c2ccc(F)cc2)CC1` it was “inactive”.
As to `NC(Cc1c[nH]c2ccccc12)C(=O)NC(CCC(=O)O)C(=O)O` (stereo unspecified), the Potency entry is “inactive”.
Take `CC[C@H](/C=C/[C@@H](C)[C@H]1CC[C@H]2[C@@H]3CC=C4C[C@@H](O)CC[C@]4(C)[C@H]3CC[C@]12C)C(C)C`: the activity change, negative = cytotoxicity is 4.66% [at 6.55 µM] (inactive).
With `CCOc1ccc(C(Nc2ccccn2)c2ccc3ccc(C)nc3c2O)cc1C` (stereo unspecified), the Potency entry is “inactive”.
In the case of `COc1cc(C2Oc3c(OC)cc(/C=C/C(=O)OC[C@H]4O[C@@H](OC(C)(C)C(=O)O)[C@H](O)[C@@H](O)[C@@H]4O)cc3C2CO)ccc1O` (stereo partly specified), the Potency result was “inactive”.
Regarding `COC1=CC(=O)C[C@@H](C)[C@]12Oc1cc(OC)cc(OC)c1C2=O`, the Potency result is “inactive”.
As for `COc1c(C)c(OCC=C(C)C)cc2c1C(=O)NC2=O`, the Potency entry was “inactive”.
In the case of `C[C@]12CCC(=O)C=C1[C@@H](O)C[C@@H]1[C@@H]2[C@@H](O)C[C@@]2(C)[C@H]1CC[C@]2(O)C(=O)CO`, the Potency entry is “inactive”.
For the compound `Cn1c(=O)cc(N2CCCC(N)C2)n(Cc2ccccc2C#N)c1=O` (stereo unspecified), the Potency result is “inactive”.
Turning to `CC(=O)O[C@H]1C[C@@H]2[C@]3(CC[C@]4(C)[C@@H](C5(C)CCC(C(C)(C)O)O5)[C@@H](O)C[C@@]24C)C[C@@]32CC[C@H](O[C@@H]3OC[C@@H](O)[C@H](O)[C@H]3O)C(C)(C)[C@H]12` (stereo partly specified), the Potency entry is “inactive”.
On to `COc1cc(C[C@H]2COC(=O)[C@@H]2Cc2ccc(O)c(OC)c2)ccc1O`, for which the Potency result was “inactive”.
Take `CCC(=O)NS(=O)(=O)c1ccc(-c2c(-c3ccccc3)noc2C)cc1`: the Potency result is “inactive”.
Turning to `C=CC(C)(O)CO[C@@H]1O[C@H](CO)[C@@H](O)[C@H](O)[C@H]1O` (stereo partly specified), the Potency result is “inactive”.
Consider `Clc1ccc(CN[C@H]2CCN(c3ncc(Br)cn3)C2)c(Cl)c1`, for which the Potency entry is “inactive”.
With `CC(C)C(=O)c1cn(CC(=O)COc2ccc(Oc3ccccc3)cc2)c2ccc(C(=O)O)cc12`, the Potency entry is “inactive”.
Still for that read-out and setting: for `CC(C)C1=CC2=CCC3[C@](C)(CCC[C@@]3(C)C(=O)O)C2CC1O` (stereo partly specified) the value was “inactive”; for `CC[C@H]1OC(=O)C[C@@H](O)[C@H](C)[C@@H](O[C@@H]2O[C@H](C)[C@@H](O)[C@H](N(C)C)[C@H]2O)[C@@H](CCN2C[C@H](C)C[C@H](C)C2)C[C@@H](C)C(=O)/C=C/C(C)=C/[C@@H]1CO[C@@H]1O[C@H](C)[C@@H](O)[C@@H](OC)[C@H]1OC`, “inactive”; for `CC(C)NC[C@H](O)COc1ccc(CCOCC2CC2)cc1`, “inactive”.
With `CC(=O)OC(C)OC(=O)C(C)c1ccc(-c2ccccc2)c(F)c1` (stereo unspecified), the Potency entry is “inactive”.
For `C=C1C(=O)O[C@H]2[C@H]1[C@@H](OC(=O)C(C)CO)C[C@@]1(C)[C@H](O)CCC(=O)[C@H]21` (stereo partly specified), the Potency result was “inactive”.
Still for that read-out and setting: for `CCC(C)(O)C(O)C(=O)OCc1ccc(O[C@@H]2O[C@H](CO)[C@@H](O)[C@H](O)[C@H]2O)c(OC)c1` (stereo partly specified) the value was “inactive”; for `NS(=O)(=O)OC[C@@H]1C[C@@H](n2ccc3c(N[C@H]4CCc5ccccc54)ncnc32)C[C@@H]1O`, 2510 nM (active).
The same measure, in the same setting: for `COc1ccc(C[C@H](N)C(=O)N[C@H]2[C@@H](O)[C@H](n3cnc4c(N(C)C)ncnc43)O[C@@H]2CO)cc1` the value was 2820 nM (active).
